According to PubChem BioAssay (EPA / NIEHS):
Where “and” joins values, the source holds several entries; their conditions need not be identical. Equal values may be shown once. Inconclusive results are not listed. Some structures have more than one record in an assay (separate samples or runs), and their calls can disagree. Calls of active or inactive are those of the source. Rule for the calls, unless noted: active = hit-call score of the fitted dose curve at least 0.9, where 1 is the maximum; inconclusive = response in the unintended direction; inactive = score below 0.9.

Tests used:
[1] = target: guinea pig Sigma Receptor, Non-selective Binding, SIGMAR1 (gene 100135589) (UniProt Q60492); experiment: NVS_OR_gSIGMA_NonSelective: NovaScreen (NVS) Nuclear Receptor Binding Assay for guinea pig Sigma Receptor, Non-selective Binding (AID 2283367)
Summary of the method: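 Membranes from guinea pig brain incubated with radioligand and test chemical for 1 h, then filtered and scintillation-counted. Duplicate primary testing at 25 uM, with concentration-series follow-up for actives.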

[2] = target: Peroxisome proliferator-activated receptor gamma (Homo sapiens) (UniProt P37231); experiment: NVS_NR_hPPARg: NovaScreen (NVS) Nuclear Receptor Binding Assay for human Peroxisome Proliferator-activated Receptor gamma (PPARg) (AID 2283370)
Summary of the method: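 Cell-free binding to extracted PPARg protein, read by fluorescence polarization 2 h after dosing; loss of signal relative to DMSO baseline marks displacement. Primary screen in duplicate at 25 uM, actives retested in concentration series.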

[3] = target: Glucocorticoid receptor (Homo sapiens) (UniProt P04150); experiment: NVS_NR_hGR: NovaScreen (NVS) Nuclear Receptor Binding Assay for human Glucocorticoid Receptor (GR) (AID 2283363);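 for AC50: activity is loss of specific radioligand binding signal relative to DMSO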
Summary of the method: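 Filter scintillation readout of tritiated/iodinated radioligand displaced by test chemical; cell-free extracted protein; 16 h. DMSO = negative control/baseline. Duplicate single-point 25 uM screen, then concentration-response on actives.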

[4] = target: human Dopamine Transporter (DAT), SLC6A3 (gene 6531) (UniProt Q01959); experiment: NVS_TR_hDAT: NovaScreen (NVS) Transporter Assay for human Dopamine Transporter (DAT) (AID 2283374);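 note: activity means loss of bound radioligand signal relative to DMSO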
Summary of the method: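 hDAT membranes + tritiated/iodinated radioligand, competitive displacement; 1 h; filter scintillation readout. Single conc 25 uM (duplicate), then conc-response for actives. DMSO = negative control.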

[5] = target: human Norepinephrine Transporter (NET), SLC6A2 (gene 6530) (UniProt P23975); experiment: NVS_TR_hNET: NovaScreen (NVS) Transporter Assay for human Norepinephrine Transporter (NET) (AID 2283377);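 note: cell-free membrane protein extracted from CHO cells expressing human NET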;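 for AC50: displacement of radioligand from human NET seen as loss of scintillation signal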
Summary of the method: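 CHO cell extracts expressing the transporter; tritiated or iodinated tracer displaced competitively; filtration plus scintillation readout at 1 h. Single-point duplicates at 25 uM, concentration series for follow-up; activity = signal drop relative to DMSO.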

[6] = target: Estrogen receptor beta (Homo sapiens) (UniProt Q92731); experiment: OT_ER_ERbERb_1440: Odyssey Thera (OT) 24-hour HEK293T Protein-Complementation Assay for Estrogen Receptor-beta/-beta Homodimer (AID 2283380);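 note: scored as signal increase over DMSO baseline for both agonists and antagonists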
Summary of the method: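 HEK293T cells stably expressing ER beta LBD (aa 310-547) homodimer fragment-complementation reporter, dosed 24 h. Cells formaldehyde-fixed, Draq5-stained; gain in nuclear (agonist) or nuclear plus cytoplasmic (antagonist) fluorescence versus DMSO read by laser scanning cytometry.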

[7] = target: Estrogen receptor (Homo sapiens) (UniProt P03372); experiment: OT_ERa_GFPERaERE_0480: Odyssey Thera (OT) 8-hour HeLa Transcription Induction Assay for Estrogen Receptor (AID 2283381; active = hit-call score of the fitted dose curve at least 0.9, where 1 is the maximum; inactive = score below 0.9)
Summary of the method: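 Fluorescence microscopy with high-content image analysis measures ERE-driven GFP induction in HeLa cells at 8 h post-dose. Increases fitted against DMSO baseline.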

[8] = target: Estrogen receptor (Homo sapiens) (UniProt P03372); experiment: OT_ERa_GFPERaERE_0120: Odyssey Thera (OT) 2-hour HeLa Transcription Induction Assay for Estrogen Receptor (AID 2283382)
Summary of the method: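 Fluorescence-microscopy images of the GFP-ERα/ERE reporter, scored by high-content image algorithms, give the readout. HeLa exposure lasted 2 h, and only signal increase over DMSO was fitted.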

[9] = target: Retinoic acid receptor RXR-alpha (Homo sapiens) (UniProt P19793); experiment: OT_NURR1_NURR1RXRa_0480: Odyssey Thera (OT) 8-hour HEK293T Protein Complementation Assay for Nurr1/retinoid X receptor (RXR) (AID 2283385)
Summary of the method: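 Interaction of Nurr1 with RXRα read as reconstituted reporter fluorescence in a HEK293T fragment-complementation system, 8 h post-treatment; increase over DMSO baseline analysed.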

[10] = target: human Thyroid Receptor Alpha (TRa), THRA (gene 7067) (UniProt P10827); experiment: NVS_NR_hTRa_Antagonist: NovaScreen (NVS) Nuclear Receptor Binding Assay for human Thyroid Receptor Alpha Antagonism (TRa) (AID 2283362);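 note: activity is loss of signal relative to DMSO baseline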
Summary of the method: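 Cell-free binding assay on extracted receptor protein, read 1 h after chemical dosing by AlphaLISA chemiluminescence; loss of signal relative to DMSO baseline marks antagonism. Primary screen ran in duplicate at 25 uM, with concentration series for actives.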

[11] = target: rat Serotonin Transporter (SERT), Slc6a4 (gene 25553) (UniProt P31652); experiment: NVS_TR_rSERT: NovaScreen (NVS) Transporter Assay for rat Serotonin Transporter (SERT) (AID 2283375)
Summary of the method: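 Rat forebrain membranes were incubated with test chemical for 1 hour; radioligand binding to SERT was measured by filter-based scintillation counting. Primary screen ran in duplicate at 25 uM, with actives followed up in concentration series; DMSO served as negative control.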

[12] = target: Agonist Androgen Response Element (ARE), AR (gene 367) (UniProt P10275); experiment: OT_AR_ARELUC_AG_1440: Odyssey Thera (OT) 24-hour CHO-K1 Luciferase Assay for Agonist Androgen Response Element (ARE) (AID 2283379)
Summary of the method: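 Gain-of-signal reporter endpoint: cells (CHO-K1, hamster) are treated 24 h, luciferin/ATP reagent added, and luminescence compared with DMSO baseline.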

[13] = target: Bile acid receptor (Homo sapiens) (UniProt Q96RI1); experiment: OT_FXR_FXRSRC1_0480: Odyssey Thera (OT) 8-hour HEK293T Protein-Complementation Assay for Farnesoid X receptor/SRC-1 Co-activator (AID 2283383)
Summary of the method: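 Binding of FXR to coactivator SRC-1 was read as fluorescence from a reconstituted split reporter in HEK293T cells, 8 h after chemical addition. Only increases in signal versus DMSO were fit.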

[14] = target: Bile acid receptor (Homo sapiens) (UniProt Q96RI1); experiment: OT_FXR_FXRSRC1_1440: Odyssey Thera (OT) 24-hour HEK293T Protein-Complementation Assay for Farnesoid X receptor/SRC-1 Co-activator (AID 2283384)
Summary of the method: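 Protein-fragment complementation: FXR and SRC-1 fused to reporter fragments that reassemble on interaction, read by fluorescence intensity. Human HEK293T cells measured 24 h post-dose; positive-direction fit versus DMSO.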

[15] = tested on: guinea pig Dopamine Transporter (DAT), gene 100714898; experiment: NVS_TR_gDAT: NovaScreen (NVS) Transporter Assay for guinea pig Dopamine Transporter (DAT) (AID 2283369);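 note: active compounds lower bound radioligand signal relative to DMSO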
Summary of the method: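 Guinea pig striatal membranes; radioligand displacement measured by filter-based scintillation counting 2 h after dosing. Initial duplicate screen at 25 uM, then concentration-response up to 50 uM for hits; loss of signal versus DMSO baseline.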

[16] = target: human Serotonin Transporter (SERT), SLC6A4 (gene 6532) (UniProt P31645); experiment: NVS_TR_hSERT: NovaScreen (NVS) Transporter Assay for human Serotonin Transporter (SERT) (AID 2283372)
Summary of the method: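 Human platelet membrane preparation; displacement of radioligand from serotonin transporter measured after 1 h by filtration and scintillation counting. Single 25 uM duplicate screen, then concentration series for actives, with DMSO as negative baseline.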

[17] = tested on: rat Norepinephrine Transporter (NET), gene 83511; experiment: NVS_TR_rNET: NovaScreen (NVS) Transporter Assay for rat Norepinephrine Transporter (NET) (AID 2283373)
Summary of the method: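 Competitive radioligand displacement at the rat NET using forebrain membrane preparations, 1 h incubation, filter-based scintillation readout. Primary testing in duplicate at a single 25 uM concentration; confirmed actives retested across concentrations.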

[18] = target: mouse Estrogen Receptor alpha (Era), Esr1 (gene 13982) (UniProt P19785); experiment: NVS_NR_mERa: NovaScreen (NVS) Nuclear Receptor Binding Assay for mouse Estrogen Receptor alpha (Era) (AID 2283378);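 note: hit means loss of bound radioligand signal relative to DMSO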
Summary of the method: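 Cell-free radioligand binding with extracted mouse Era protein; competitive displacement of radiolabelled ligand, read by filter-based scintillation counting 18 hours after dosing. Loss of signal versus DMSO baseline taken as binding; single screening concentration 25 uM, actives followed in concentration series.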

[19] = target: Retinoic acid receptor alpha (Homo sapiens) (UniProt P10276); experiment: NVS_NR_hRARa_Agonist: NovaScreen (NVS) Nuclear Receptor Binding Assay for human Retinoic Acid Alpha Receptor Agonism (RAR) (AID 2283361)
Summary of the method: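 TR-FRET signal, 2 h post-dosing; cell-free extracted protein; DMSO = baseline, positive fitting direction; 25 uM single-point duplicate, then concentration series for actives.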

Measured: AC50

Sequence of guinea pig Sigma Receptor, Non-selective Binding, SIGMAR1 (gene 100135589) (Q60492 whole entry, looked up): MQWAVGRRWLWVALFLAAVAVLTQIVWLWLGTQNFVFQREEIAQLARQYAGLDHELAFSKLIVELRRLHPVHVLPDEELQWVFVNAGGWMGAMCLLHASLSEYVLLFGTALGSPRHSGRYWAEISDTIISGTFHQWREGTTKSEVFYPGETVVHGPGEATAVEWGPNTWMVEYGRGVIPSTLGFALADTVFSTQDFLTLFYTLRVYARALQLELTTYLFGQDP
Sequence of Retinoic acid receptor RXR-alpha (Homo sapiens) (P19793 whole entry, looked up, the tested form may be a part): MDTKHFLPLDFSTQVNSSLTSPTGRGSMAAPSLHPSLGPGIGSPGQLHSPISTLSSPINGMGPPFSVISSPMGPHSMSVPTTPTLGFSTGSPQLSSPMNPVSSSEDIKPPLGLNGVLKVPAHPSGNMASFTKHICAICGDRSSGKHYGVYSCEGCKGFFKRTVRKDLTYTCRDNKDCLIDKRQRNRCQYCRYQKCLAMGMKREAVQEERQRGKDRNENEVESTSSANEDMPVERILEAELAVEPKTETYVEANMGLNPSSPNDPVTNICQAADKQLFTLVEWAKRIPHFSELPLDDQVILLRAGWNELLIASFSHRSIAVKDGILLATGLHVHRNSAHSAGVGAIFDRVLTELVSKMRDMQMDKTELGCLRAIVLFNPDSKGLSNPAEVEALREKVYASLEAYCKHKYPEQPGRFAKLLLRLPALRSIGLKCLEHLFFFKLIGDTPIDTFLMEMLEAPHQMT
Sequence of Retinoic acid receptor alpha (Homo sapiens) (P10276 whole entry, looked up): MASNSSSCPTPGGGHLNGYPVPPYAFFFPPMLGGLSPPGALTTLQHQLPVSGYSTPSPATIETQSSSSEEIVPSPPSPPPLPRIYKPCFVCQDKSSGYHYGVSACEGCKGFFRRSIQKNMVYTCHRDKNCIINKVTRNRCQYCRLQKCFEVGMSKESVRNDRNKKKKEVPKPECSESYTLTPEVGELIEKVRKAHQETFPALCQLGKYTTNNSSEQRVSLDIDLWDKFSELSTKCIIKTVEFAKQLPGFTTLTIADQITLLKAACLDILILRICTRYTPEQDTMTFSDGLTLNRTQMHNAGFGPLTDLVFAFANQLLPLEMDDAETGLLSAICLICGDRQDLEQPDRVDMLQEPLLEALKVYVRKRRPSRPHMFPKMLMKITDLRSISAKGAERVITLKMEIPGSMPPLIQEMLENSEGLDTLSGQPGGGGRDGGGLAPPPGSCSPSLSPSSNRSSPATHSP
Sequence of Estrogen receptor (Homo sapiens) (P03372 whole entry, looked up): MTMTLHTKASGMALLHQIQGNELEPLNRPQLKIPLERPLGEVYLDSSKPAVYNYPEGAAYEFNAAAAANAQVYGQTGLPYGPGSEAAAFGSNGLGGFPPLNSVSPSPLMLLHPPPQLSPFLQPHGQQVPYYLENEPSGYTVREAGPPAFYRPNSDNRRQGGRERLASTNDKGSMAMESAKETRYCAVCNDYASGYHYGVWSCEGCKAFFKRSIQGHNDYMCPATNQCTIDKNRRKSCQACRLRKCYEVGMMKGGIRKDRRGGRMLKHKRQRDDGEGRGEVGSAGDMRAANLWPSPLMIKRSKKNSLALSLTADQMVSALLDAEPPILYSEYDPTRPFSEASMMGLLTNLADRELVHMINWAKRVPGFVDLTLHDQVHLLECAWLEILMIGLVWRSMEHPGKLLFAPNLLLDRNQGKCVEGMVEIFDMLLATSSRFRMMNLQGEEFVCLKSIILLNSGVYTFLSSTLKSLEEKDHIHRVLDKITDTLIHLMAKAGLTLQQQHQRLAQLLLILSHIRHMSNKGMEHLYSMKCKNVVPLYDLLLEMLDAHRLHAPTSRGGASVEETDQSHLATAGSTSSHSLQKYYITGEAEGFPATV
Sequence of human Serotonin Transporter (SERT), SLC6A4 (gene 6532) (P31645 whole entry, looked up): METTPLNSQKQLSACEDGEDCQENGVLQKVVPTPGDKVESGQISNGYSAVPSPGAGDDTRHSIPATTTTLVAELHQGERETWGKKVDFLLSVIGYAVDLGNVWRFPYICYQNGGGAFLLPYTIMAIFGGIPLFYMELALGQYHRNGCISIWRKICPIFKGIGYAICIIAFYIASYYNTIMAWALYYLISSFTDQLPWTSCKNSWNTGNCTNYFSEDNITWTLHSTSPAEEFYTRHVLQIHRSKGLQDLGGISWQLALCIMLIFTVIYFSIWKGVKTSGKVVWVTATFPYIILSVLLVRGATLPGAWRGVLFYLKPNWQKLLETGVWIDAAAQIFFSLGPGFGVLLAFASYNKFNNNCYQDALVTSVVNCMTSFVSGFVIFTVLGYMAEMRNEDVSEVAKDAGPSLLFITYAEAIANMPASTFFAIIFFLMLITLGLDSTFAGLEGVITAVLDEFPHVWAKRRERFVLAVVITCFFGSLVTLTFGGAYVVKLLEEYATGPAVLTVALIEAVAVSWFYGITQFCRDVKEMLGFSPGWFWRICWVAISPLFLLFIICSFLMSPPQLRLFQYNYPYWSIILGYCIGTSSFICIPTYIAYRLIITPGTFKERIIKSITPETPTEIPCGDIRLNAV
Sequence of human Norepinephrine Transporter (NET), SLC6A2 (gene 6530) (P23975 whole entry, looked up): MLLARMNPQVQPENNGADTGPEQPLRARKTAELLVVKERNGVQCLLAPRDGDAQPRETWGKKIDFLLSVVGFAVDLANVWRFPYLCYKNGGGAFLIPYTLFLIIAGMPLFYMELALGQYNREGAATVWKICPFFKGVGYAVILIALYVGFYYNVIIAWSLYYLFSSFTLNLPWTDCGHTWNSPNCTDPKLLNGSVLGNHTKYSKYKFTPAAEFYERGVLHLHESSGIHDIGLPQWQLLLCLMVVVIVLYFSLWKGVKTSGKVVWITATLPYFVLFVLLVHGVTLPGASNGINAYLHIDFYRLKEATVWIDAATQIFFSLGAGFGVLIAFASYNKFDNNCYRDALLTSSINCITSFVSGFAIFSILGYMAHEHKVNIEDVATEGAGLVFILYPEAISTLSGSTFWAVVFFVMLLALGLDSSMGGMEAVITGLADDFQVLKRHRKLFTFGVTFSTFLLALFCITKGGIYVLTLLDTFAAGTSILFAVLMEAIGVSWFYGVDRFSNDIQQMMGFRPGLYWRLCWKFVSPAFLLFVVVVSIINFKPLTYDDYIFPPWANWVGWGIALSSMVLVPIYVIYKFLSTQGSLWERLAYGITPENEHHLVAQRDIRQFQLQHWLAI
Sequence of Estrogen receptor beta (Homo sapiens) (Q92731 whole entry, looked up, the tested form may be a part): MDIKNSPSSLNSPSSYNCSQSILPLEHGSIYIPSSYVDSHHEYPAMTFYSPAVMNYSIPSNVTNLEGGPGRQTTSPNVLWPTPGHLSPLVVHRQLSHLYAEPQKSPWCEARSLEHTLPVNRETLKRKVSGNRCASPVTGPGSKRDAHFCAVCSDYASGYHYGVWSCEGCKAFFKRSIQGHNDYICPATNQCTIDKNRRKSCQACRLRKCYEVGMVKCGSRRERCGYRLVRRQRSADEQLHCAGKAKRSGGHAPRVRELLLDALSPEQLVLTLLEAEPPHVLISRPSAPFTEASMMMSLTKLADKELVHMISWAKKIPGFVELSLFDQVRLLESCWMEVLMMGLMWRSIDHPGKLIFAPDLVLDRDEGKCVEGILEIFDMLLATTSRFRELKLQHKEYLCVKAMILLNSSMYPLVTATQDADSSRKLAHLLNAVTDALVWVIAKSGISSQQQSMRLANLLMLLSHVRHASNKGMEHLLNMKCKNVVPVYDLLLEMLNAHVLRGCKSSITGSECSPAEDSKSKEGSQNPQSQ
Sequence of human Dopamine Transporter (DAT), SLC6A3 (gene 6531) (Q01959 whole entry, looked up): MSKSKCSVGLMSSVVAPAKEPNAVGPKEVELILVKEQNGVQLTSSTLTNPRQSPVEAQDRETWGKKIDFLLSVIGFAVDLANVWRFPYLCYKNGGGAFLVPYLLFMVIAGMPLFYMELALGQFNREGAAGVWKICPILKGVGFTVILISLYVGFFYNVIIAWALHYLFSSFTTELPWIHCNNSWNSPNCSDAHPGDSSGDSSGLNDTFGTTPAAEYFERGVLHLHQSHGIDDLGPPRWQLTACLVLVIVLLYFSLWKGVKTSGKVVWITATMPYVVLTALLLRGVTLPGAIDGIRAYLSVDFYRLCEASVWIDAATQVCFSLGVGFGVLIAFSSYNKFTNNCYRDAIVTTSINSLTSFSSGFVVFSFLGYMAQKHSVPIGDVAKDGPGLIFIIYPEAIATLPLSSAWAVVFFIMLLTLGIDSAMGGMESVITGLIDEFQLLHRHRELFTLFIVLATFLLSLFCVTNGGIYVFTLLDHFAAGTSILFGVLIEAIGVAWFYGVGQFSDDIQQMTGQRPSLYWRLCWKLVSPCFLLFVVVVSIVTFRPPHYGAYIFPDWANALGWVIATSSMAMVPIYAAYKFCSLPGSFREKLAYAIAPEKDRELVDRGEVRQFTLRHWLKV
Sequence of Peroxisome proliferator-activated receptor gamma (Homo sapiens) (P37231 whole entry, looked up): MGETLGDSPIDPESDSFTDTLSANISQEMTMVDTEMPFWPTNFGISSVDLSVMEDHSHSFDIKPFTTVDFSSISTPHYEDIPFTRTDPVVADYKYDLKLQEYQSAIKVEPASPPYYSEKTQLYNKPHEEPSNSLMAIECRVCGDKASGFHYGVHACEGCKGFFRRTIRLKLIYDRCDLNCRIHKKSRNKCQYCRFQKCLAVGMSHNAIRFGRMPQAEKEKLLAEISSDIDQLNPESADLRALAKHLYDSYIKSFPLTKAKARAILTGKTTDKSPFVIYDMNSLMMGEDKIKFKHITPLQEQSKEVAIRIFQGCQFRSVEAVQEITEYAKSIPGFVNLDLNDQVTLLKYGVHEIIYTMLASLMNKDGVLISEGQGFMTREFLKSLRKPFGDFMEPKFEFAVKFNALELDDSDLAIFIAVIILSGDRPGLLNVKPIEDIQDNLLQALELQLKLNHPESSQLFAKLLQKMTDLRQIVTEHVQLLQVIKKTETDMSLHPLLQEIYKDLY

CCN(C(=O)c1cc(C)cc(OC[C@H](C)Nc2ccncc2)c1)C(C)C
active: [1] 6.22 µM
inactive: [2]

CCC(C)(C)C(=O)O[C@H]1C[C@@H](C)C=C2C=C[C@H](C)[C@H](CC[C@@H]3C[C@@H](O)CC(=O)O3)[C@H]21
inactive: [2] | [5] | [6] | [7] | [8] | [9]
active: [3] 14.5 µM | [4] 25 µM

CNS(=O)(=O)c1cc(C(=O)N2CCC(CCN3C4CCC3CC(n3c(C)nc5ccccc53)C4)(c3cccc(F)c3)CC2)c(Cl)cc1F (configuration not stated)
active: [4] 8.74 µM | [11] 8.93 µM | [5] 2.25 µM | [13] 12.6 µM | [14] 17.6 µM | [9] 14.3 µM
inactive: [10] | [2] | [12] | [6] | [9]

CCOC(=O)COc1ccc2c(c1)CC(NCC(O)c1cccc(Cl)c1)CC2 (configuration not stated)
inactive: [1] | [16] | [17] | [8]
active: [15] 10.6 µM | [4] 0.124 µM | [11] 4.63 µM | [5] 0.312 µM | [7] 69.3 µM | [9] 154 nM and 591 nM

Cn1cnc([N+](=O)[O-])c1Sc1ncnc2nc[nH]c12
inactive: [10] | [2] | [6] | [7] | [8] | [9]

COc1cccc(-c2ccc(/C=C\CN3CCCCCC3)cc2Cl)c1
active: [1] 0.0104 µM | [15] 14.5 µM | [17] 9.83 µM | [4] 5.87 µM | [5] 2.67 µM | [9] 10.3 µM
inactive: [10] | [2] | [11] | [18] | [6] | [7] | [8]

CCn1nc(Cc2ccccc2)cc1C1CCN(C[C@H]2C[C@H](N(C)[C@@H](C(=O)O)C(C)C)C[C@@H]2c2cccc(F)c2)CC1
active: [15] 13.8 µM | [4] 9.06 µM | [5] 11 µM
inactive: [3] | [7] | [8] | [9]

Nc1nc2ncc(CNc3ccc(C(=O)N[C@@H](CCC(=O)O)C(=O)O)cc3)nc2c(=O)[nH]1
inactive: [12] | [9]
active: [19] 15.8 µM

Clc1nc(Cl)c(Cl)c(Cl)c1Cl
inactive: [19] | [2] | [6] | [9]

Nc1ccc(Nc2ccccc2)cc1
active: [3] 14.6 µM | [15] 25 µM | [4] 7.42 µM | [5] 6.87 µM
inactive: [7] | [8] | [9]

CC[C@H]1CC[C@H](NCc2cc3c(cc2OC)[C@H]2C[C@H]2C(=O)N3C)[C@H](c2ccccc2)N1
active: [1] 10.9 µM | [17] 25 µM | [5] 11.3 µM
inactive: [19] | [7] | [8] | [9]

Cc1[nH]cnc1C[C@H]1CCc2c(C)c3ccccc3n2C1=O
active: [1] 10 µM | [15] 12.7 µM | [16] 8.03 µM | [17] 8.58 µM | [4] 11.6 µM | [11] 7.59 µM | [5] 7.21 µM
inactive: [10] | [9]

COc1ccc2sc(C(=O)Nc3nnn[nH]3)c(OC(C)C)c2c1
active: [2] 5.14 µM
inactive: [3] | [5] | [6] | [7] | [8]

CN(C)c1ccc(N=NS(=O)(=O)O)cc1
active: [15] 27.1 µM

CC(=O)OCCC(C)C
inactive: [15]

CCCN(C1CCN(C(=O)C2CCNCC2)CC1)[C@@H]1CCc2ccc(OC)cc2C1
active: [16] 10.3 µM

COCCOc1cc2cc(C(=O)NC3CCN(C(C)C)CC3)n(CC(=O)Nc3ccc(Cl)cn3)c2cn1
active: [16] 15.4 µM
